Hit rate of the full screen: of about 10,000 compounds, about 25 (0.2%) were called active.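 The calls were made as follows: active = compound among top-ranked inhibitors of TNF-induced VCAM-1 adhesion protein staining, with the hit upheld by image or statistical review; inactive = the rest, including hits rejected on review.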 The full list was thinned out, with actives kept by preference.

This is an account of results in PubChem BioAssay AID454 (Sanford-Burnham Center for Chemical Genomics, 2006).

The nature of this test: suppression of endothelial VCAM-1 upregulation – cell-based, plate reader, pooled HUVEC, TNFa stimulus (AID 454). The following applies: HUVEC TNFa-induced VCAM-1 surface immunofluorescence; stronger effect = higher value,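 compound tested at 5 µM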.
For orientation: inhibition means the change of the read-out against control, counted positive when it falls. `CC(=O)N1CCN(c2ccc(N=Cc3c(O)n(Cc4ccccc4)c(=O)[nH]c3=O)cc2)CC1`: the inhibition entry is “inactive”.
With `CCNC(=O)C1CC(=O)N(Cc2ccc3c(c2)OCO3)C(=Nc2ccc(OCC)cc2)S1` (configuration not stated), the inhibition entry was “inactive”.
Turning to `Cc1cc(C)nc(NC(=O)c2ccc(OC(C)C)cc2)n1`, the inhibition result is “inactive”.
As for `CCC1CCCCN1S(=O)(=O)c1ccc(C(=O)Nc2nnc(-c3cccs3)o2)cc1` (configuration not stated), the entry is “inactive”; as for `COc1ccc(C(=O)Cn2c(N3CCCCC3)nc3c2c(=O)n(C)c(=O)n3C)cc1OC`, “inactive”.
For `CCCn1c(NC(=O)C2COc3ccccc3O2)nc2ccccc21` (configuration not stated) the value was “inactive”; for `O=C(Cn1cc2c(n1)CCCCC2)N1CCc2ccccc21`, “inactive”; for `O=S(=O)(Cc1ccc(Cl)cc1)Nc1ccc2c(c1)OCO2`, “inactive”.
Turning to `O=C(NCC1CCCO1)c1ccc(C(=O)NCC2CCCO2)cc1` (configuration not stated), the inhibition entry is “inactive”.
As for `COCC(C)NC(=O)CCS(=O)(=O)c1nc(-c2ccc(OC)cc2)cc(C(F)(F)F)n1` (configuration not stated), the inhibition is 91.4% (active).
As for `Cc1nc(-c2ccccc2)sc1C(N)=O`, the entry is “inactive”.
As for `COc1cccc(NC(=O)N2CCC(N3CCCCC3)CC2)c1`, the entry is “inactive”; as for `CCc1ccccc1NC(=O)CN(c1cccc(OC)c1)S(C)(=O)=O`, “inactive”.
In the case of `CCc1oc2ccccc2c1C(=O)c1cc(Br)c(O)c(Br)c1`, the inhibition result was “inactive”.
For `CN(c1ccc(OCc2nnc(-c3ccccc3)o2)cc1)S(=O)(=O)c1ccccc1` the value was “inactive”; for `Cc1cc(NC(=O)CSc2nnc(COc3cccc(C)c3C)n2Cc2ccco2)no1`, “inactive”.
Regarding `COc1cccc(Cn2c(Oc3ccccc3)nc3c2c(=O)n(C)c(=O)n3C)c1`, the inhibition result is “inactive”.
For `O=C1c2ccccc2C(Nc2ccc3nc(-c4cccnc4)[nH]c3c2)N1Cc1ccco1` (configuration not stated) the value was 79.2% (active); for `CCOC(=O)C(C(C)=O)c1nc(C)nc2c1nnn2Cc1ccccc1Cl` (configuration not stated), “inactive”.
Consider `Cc1ccc2nc(C3CCN(CC(=O)N4CCCCCC4)CC3)[nH]c2c1`, for which the inhibition result is “inactive”.
As for `CCOC(=O)c1cc2c(=O)n3ccccc3nc2n(CC(C)C)c1=NC(=O)c1ccco1`, the entry is “inactive”; as for `O=C(Nc1ccc(-c2noc(-c3cccs3)n2)cc1)c1cccnc1`, “inactive”; as for `Cc1cc(C)nc(NS(=O)(=O)c2ccc(NC(=O)Cn3c(=O)oc4ccccc43)cc2)n1`, “inactive”.
In the case of `CCOC(=O)CS(=O)(=O)c1nc(-c2ccccc2)cc(C(F)(F)F)n1`, the inhibition result was “inactive”.
With `CCCC1Cc2c(sc3ncnc(N)c23)CO1` (configuration not stated), the inhibition entry was “inactive”.
As for `Cn1c(=O)c2c(nc(NCCCO)n2CCc2ccccc2)n(C)c1=O`, the entry is “inactive”; as for `CCCc1cc(Nc2cccc(OC)c2)n2ncnc2n1`, “inactive”; as for `Cn1c(=O)cc(OCCCC(=O)Nc2ccc3c(c2)OCCO3)c2ccccc21`, “inactive”.
As to `COCCCNC(=O)CCn1c(=O)c2ccccc2n(CC(=O)Nc2ccc(C)cc2C)c1=O`, the inhibition entry was “inactive”.
For `COc1ccc(C(=O)N2CCN(c3nc4cc(C)ccc4cc3C#N)CC2)c(OC)c1` the value was “inactive”; for `Cn1c(SCc2cccc3ccccc23)nnc1-c1ccco1`, “inactive”.
For `CCOC(=O)c1cccc(NC2c3ccccc3C(=O)N2Cc2ccco2)c1` (configuration not stated) the value was “inactive”.
`Cc1ccc(-c2cc(C(F)F)nc(N3CCC(C)CC3)n2)cc1`: the inhibition entry was “inactive”.
As for `CN(C)S(=O)(=O)c1ccc(Oc2ccc(S(=O)(=O)N(C)C)cc2)cc1`, the entry is “inactive”; as for `Cc1cnc(C(=O)Nc2ccc(N3CCOCC3)cc2)cn1`, “inactive”; as for `Cc1nc2sc3c(c2c(=O)o1)CCC3`, “inactive”.
As for `CCc1ccc2[nH]c(=O)c(C(c3nnnn3CC3CCCO3)N3CCN4CCCC4C3)cc2c1` (configuration not stated), the entry is “inactive”; as for `CC1CCCN(S(=O)(=O)c2ccc(C(=O)Nc3nnc(-c4ccccc4Cl)o3)cc2)C1` (configuration not stated), 77.1% (active); as for `Cc1ccccc1-c1nc(CN2CCC(C(=O)NCc3cccnc3)CC2)c(C)o1`, “inactive”.
For `COc1ccc2nc(CC(C)(C)CC(=O)O)c[n+]([O-])c2c1` the value was “inactive”; for `CCOc1ccc(NC(=O)CN2CCN(CC(=O)c3ccc(OCC)cc3)CC2)cc1`, “inactive”.
On to `COC(=O)c1cc(=O)n(Cc2ccc3c(c2)OCO3)c(=Nc2ccccc2)s1`, for which the inhibition is 96% (active).
Take `CCN1CCN(C(c2ccc(F)cc2)c2nnnn2Cc2cccs2)CC1` (configuration not stated): the inhibition result is “inactive”.
For `CCOc1ccccc1NC(=O)CCN1CCN(S(=O)(=O)c2ccc(Br)cc2)CC1` the value was “inactive”.
Take `COc1ccccc1NC(=O)CSc1nnc(-c2ccncc2)n1CC1CCCO1` (configuration not stated): the inhibition entry is “inactive”.
In the case of `COc1ccc(CCNc2nc(N3CCOCC3)nc(N3CCOCC3)n2)cc1OC`, the inhibition result was “inactive”.
As for `Nc1ncnc2nc(SCCN3CCCCC3)[nH]c12`, the entry is “inactive”.
For `Oc1ccc(Nc2nc(-c3ccc(O)cc3)cs2)cc1` the value was 106% (active).
Regarding `Cc1cc(C)n2nc[n+](C)c2n1`, the inhibition entry is “inactive”.
With `Cc1cccn2c(=O)c3cc(C#N)c(=NC(=O)c4ccncc4)n(Cc4ccco4)c3nc12`, the inhibition entry was “inactive”.
For `CC1CCN(C(=O)CN2C(=O)C(C)(C)Oc3ccc(C(=O)NC4CCCC4)cc32)CC1` the value was “inactive”; for `O=c1nc(N2CCCC2)nc(Nc2ccccc2)[nH]1`, “inactive”; for `C=CS(=O)(=O)c1ccc(Oc2ccc(S(=O)(=O)C=C)cc2)cc1`, 100% (active).
Turning to `Cc1cc(-n2c(C)cc(C(=O)CSc3nnnn3-c3ccc(Cl)cc3)c2C)no1`, the inhibition result was “inactive”.
For `O=C1CC(N2CCOCC2)C(=O)N1c1ccccc1Cl` (configuration not stated) the value was “inactive”; for `CC(Oc1ccc(Cl)cc1Cl)c1nc(-c2ccc(NC(=O)c3cccnc3)cc2)no1` (configuration not stated), 72% (active).
Turning to `Cc1ccc(O)c(-c2cc(C(=O)Nc3ccc(S(=O)(=O)N4CC(C)OC(C)C4)cc3)[nH]n2)c1` (configuration not stated), the inhibition entry was “inactive”.
As for `COc1ccc(-c2nc3c(c(=O)n(C)c(=O)n3C)n2CC2CC(c3ccccc3)=NO2)cc1OC` (configuration not stated), the figure is 73.1% (active); as for `CCCCC(=O)NCCNc1nc2c(c(=O)n(C)c(=O)n2C)n1Cc1ccccc1`, “inactive”.
As for `O=C(NC1CC1)c1cccc(Nc2ccc(-c3ccc4c(c3)OCCO4)nn2)c1`, the entry is “inactive”; as for `Cc1cc(O)c(C2(C(F)(F)F)NCCNC2=O)cc1C` (configuration not stated), “inactive”.
For `CCCCc1c(O)nc(N2CCN(Cc3ccccc3)CC2)[nH]c1=O` the value was “inactive”; for `COC(=O)c1sc(NC(=O)COc2ccccc2OC)nc1C`, “inactive”.
In the case of `O=C(CN(c1ccc(F)cc1)S(=O)(=O)c1ccc2c(c1)OCCO2)Nc1cccnc1`, the inhibition entry is “inactive”.
`O=S(=O)(Nn1cnnc1)c1ccccc1Cl`: the inhibition result is “inactive”.
For `C#CCNc1c(C)c(C)nc2ncnn12` the value was “inactive”; for `CCCCc1oc2ccccc2c1C(=O)c1cc(I)c(OCCN(CC)CC)c(I)c1`, 85.9% (active).
For the compound `CSc1ccc(Cn2nnc(C(=O)NCc3ccccc3)c2N)cc1`, the inhibition result is “inactive”.
For `Oc1c(C(c2ccccc2)N2CCc3ccccc3C2)sc2ncnn12` (configuration not stated) the value was “inactive”; for `COc1ccc(CCn2c(N)c(C#N)c3nc4ccccc4nc32)cc1OC`, “inactive”.
Consider `CCCC(=O)Nc1cccc(NC(=O)CN2CCN(c3ccccc3OC)CC2)c1`, for which the inhibition entry was “inactive”.
Take `c1cc2c(cc1Nc1nc(-c3ccc4c(c3)OCO4)cs1)OCCO2`: the inhibition result was “inactive”.
As for `Cc1cc(C)nc(SC2=CS(=O)(=O)c3ccccc32)n1`, the figure is 91% (active); as for `CCCCNC(=O)OC(C)CNC(=O)Oc1cccc(C)c1` (configuration not stated), “inactive”.
For `CCOC(=O)c1cccc(NC(=O)CSc2nc3cccnc3n2C)c1` the value was “inactive”; for `CS(=O)(=O)N1CCc2cc(C(=O)N3CCCCC3)ccc21`, “inactive”.
As for `O=C(Nc1ccc2c(c1)OCCO2)C1CCCN1S(=O)(=O)c1cccc2cccnc12` (configuration not stated), the entry is “inactive”.
In the case of `CCOC(=O)C1CCN(c2c(NC3CCCc4ccccc43)c(=O)c2=O)CC1` (configuration not stated), the inhibition result is “inactive”.
As for `CSc1ccccc1NC(=O)CN(c1ccccc1)S(=O)(=O)N(C)C`, the entry is “inactive”; as for `COc1ccc(Cc2nc(-c3ccc(NC(=O)c4cccnc4)cc3)no2)cc1`, “inactive”; as for `O=C(NCCC1=CCCCC1)c1cc2c(s1)CS(=O)(=O)C2`, “inactive”.
With `Cc1ccc(SC(C)c2nc(-c3ccccc3)no2)cc1` (configuration not stated), the inhibition result was “inactive”.
For `O=C(c1ccccc1)c1ccc(N2CCOCC2)c(NC(=O)c2ccco2)c1` the value was “inactive”; for `CCc1nnc2c3cnn(-c4ccccc4)c3ncn12`, “inactive”.
Take `CCOc1ccccc1NC(=O)CCSc1nc2n[nH]c(C)c2c(=N)n1-c1ccccc1Cl`: the inhibition entry is “inactive”.
For the compound `CCOC(=O)CSc1nc2cccnc2n1-c1ccc(F)cc1`, the inhibition entry is “inactive”.
Turning to `OCCn1c(-c2ccc3c(c2)OCO3)csc1=Nc1ccccc1`, the inhibition result is “inactive”.
For the compound `CS(=O)(=O)c1ncc(Cl)c(C(=O)Nc2ccc(N3CCOCC3)cc2)n1`, the inhibition is 97.8% (active).
Consider `Cc1nnc(SCCn2c(N3CC(C)CC(C)C3)nc3c2c(=O)n(C)c(=O)n3C)s1` (configuration not stated), for which the inhibition result is “inactive”.
For `CC(=O)NC(CCS(C)(=O)=O)C(=O)Nc1cccc2ccccc12` (configuration not stated) the value was “inactive”; for `CN1C(=O)C(CC(=O)N2CCN(C(c3ccccc3)c3ccccc3)CC2)N(C)C1=O` (configuration not stated), “inactive”.
For `COc1cc(/C=C/C(=O)CC(=O)/C=C/c2ccc(O)c(OC)c2)ccc1O` the value was 85.5% (active); for `COC(=O)c1ccc(CSc2nc3c(cnn3-c3ccc(F)cc3)c(=O)[nH]2)o1`, “inactive”; for `Cc1cc(C)nc(SCc2nnc(SCc3ccccc3Cl)o2)n1`, “inactive”.
For `O=C1c2ccccc2C(Nc2ccc(F)c(Cl)c2)N1Cc1ccco1` (configuration not stated) the value was “inactive”.
Turning to `C/C(NC1CCCC1)=C(/C#N)C(N)=O`, the inhibition entry is “inactive”.
`CCc1ccc2[nH]c(=O)c(C(c3nnnn3CC3CCCO3)N3CCCc4ccccc43)cc2c1` (configuration not stated): the inhibition was 93.2% (active).
For `CC1(C)Cc2c(sc3c2c(=N)n(Cc2ccco2)c(=O)n3Cc2ccccc2)CO1` the value was “inactive”; for `Cn1c(=O)c2c(nc(SCC(=O)NCc3ccc4c(c3)OCO4)n2Cc2ccccc2)n(C)c1=O`, “inactive”.
For `CC1=C(C(N)=O)C(c2ccc(Cl)cc2Cl)n2ncnc2N1` (configuration not stated) the value was “inactive”; for `COc1ccc(-c2cc(C(F)(F)F)nc(SCCC(=O)N3CCOCC3)n2)cc1`, “inactive”.
Consider `O=C(c1ccco1)N1CCN(c2cccc(Cl)c2)CC1`, for which the inhibition result was “inactive”.
For `COc1ccc(CNc2oc(-c3cccc4ccccc34)nc2C#N)cc1` the value was “inactive”.
For `COc1ccc(OC)c(C2C(C(=O)Nc3cccnc3)=C(C)NC3=C2C(=O)CCC3)c1` (configuration not stated) the value was “inactive”.
As for `Clc1ccc(OCc2nnc(SCCN3CCCCC3)n2Cc2ccco2)cc1`, the figure is 82.9% (active).
Take `Cc1ccc(S(=O)(=O)N2CCCC2)cc1S(=O)(=O)N1CCCC1`: the inhibition result was “inactive”.
Turning to `N/C(Cn1nnc(-c2ccccc2)n1)=N\O`, the inhibition result is “inactive”.
